Drawing on ChEMBL document CHEMBL4513141, “CO-ADD screening of NIH (USA) - Clinical Collection” (2021), this text covers Inhibition for 22 molecules.

Measured potencies and affinities stand elsewhere.

The experiment concerns Cryptococcus neoformans. The conditions noted are these: Concentration 20 uM; ASSAY_TEST Inhibition of Fungal Growth; detection method Resazurin; Absorption (OD600-OD570); plate type 384well; NBS; CORNING #3640. Background: Resazurin is reduced to fluorescent resorufin, in cell work by metabolically active cells.
What is called Inhibition is the relative decrease from the control value, in per cent. As to `CNC(=O)Oc1ccc2c(c1)[C@]1(C)CCN(C)C1N2C.CNC(=O)Oc1ccc2c(c1)[C@]1(C)CCN(C)C1N2C.O=S(=O)(O)O` (some centres not stated), the Inhibition is -6.96%. For `Cl.N=C(N)NC(=O)c1nc(Cl)c(N)nc1N.O.O` [AMILORIDE HYDROCHLORIDE] the value was -6.3%; for `Cl.Oc1ccc2c3c1OC1C(O)CC[C@@]4(O)[C@@H](C2)N(CC2CCC2)CC[C@]314` (some centres not stated), -7.08%; for `CN1[C@@H]2CC[C@H]1CC(OC(=O)C(CO)c1ccccc1)C2` (some centres not stated), -0.25%.

For the molecule `C[C@]12CCC(=O)C=C1CC[C@@H]1[C@@H]2CC[C@@]2(C)[C@H]1CC[C@]2(C)O` [METHYLTESTOSTERONE], the Inhibition is 0%. The figure for `Cl.O=C1CC[C@@]2(O)[C@H]3Cc4ccc(O)c5c4[C@@]2(CCN3CC2CC2)[C@H]1O5` [NALTREXONE HYDROCHLORIDE] is 0.92%; for `Cl.O=C1c2cccc3c2[C@H](CCC3)CN1[C@@H]1CN2CCC1CC2` [PALONOSETRON HYDROCHLORIDE] it is -0.6%; for `COC(=O)C1=C(C)NC(C)=C(C(=O)OC)C1c1ccccc1[N+](=O)[O-]` [NIFEDIPINE] it is -4.99%. For `NC(=O)C[S+]([O-])C(c1ccccc1)c1ccccc1` (configuration not stated) [MODAFINIL] the value was -0.59%. For `NC(=O)OCCCc1ccccc1` [PHENPROBAMATE] the value was -1.72%.

`COc1cc([C@@H]2c3cc4c(cc3[C@H](O)[C@H]3COC(=O)[C@H]23)OCO4)cc(OC)c1OC` [PODOFILOX]: the Inhibition is -1.83%. `C[C@]12CC(C=O)=C(O)C[C@@H]1CC[C@@H]1[C@@H]2CC[C@@]2(C)[C@H]1CC[C@]2(C)O`: the Inhibition is recorded as 3.15%. For `C#CCN(C)[C@H](C)Cc1ccccc1.Cl` [SELEGILINE HYDROCHLORIDE] the value was 1.77%; for `O=C(O[C@@H]1Cc2c(O)cc(O)cc2O[C@@H]1c1cc(O)c(O)c(O)c1)c1cc(O)c(O)c(O)c1` [EPIGALOCATECHIN GALLATE], -2.04%; for `Brc1c(NC2=NCCN2)ccc2nccnc12` [BRIMONIDINE], -1.44%. For `CC[C@@H]1/C=C/C=C/C[C@H](C)[C@@H](O)[C@](C)(O)C(=O)[C@H](C)[C@@H](O)[C@H](C)C(=O)[C@H](C)[C@@H](O)[C@H](C)/C=C/C(=O)O[C@H]2[C@@H](C)[C@@H](CC1)O[C@@]1(CC[C@@H](C)[C@@H](C[C@H](C)O)O1)[C@@H]2C` the value was -9.53%; for `COc1cc(-c2ccc(=O)[nH]n2)ccc1OC(F)F` [ZARDAVERINE], 1.74%.

As for `CC(C)c1cccc(C(C)C)c1O` [PROPOFOL], the Inhibition was -1.51%. Regarding `CN1[C@@H]2CC[C@H]1C[C@@H](OC(=O)c1c[nH]c3ccccc13)C2.Cl`, the Inhibition is given as -7.07%.

`COc1ccc2[nH]cc(CCN)c2c1` [5-METHOXYTRYPTAMINE]: the Inhibition was -39.41%. For `CCOC(=O)c1ncn2c1CN(C)C(=O)c1cc(F)ccc1-2` [FLUMAZENIL] the value was -8.54%; for `c1ccc(Cn2ccnc2)cc1`, 0.79%.
